# Results published in PubChem BioAssay.
# Calls of active or inactive are those of the source.
# Target: Homeobox protein Hox-A13 (Mus musculus) (UniProt Q62424)
# Test: inhibitors of HoxA13-DNA binding, primary screen, biochemical, fluorescence polarization, labeled oligonucleotide (AID 1185)
# Details: 15 min, higher = more signal, called active from +8 up or from −8 down
# Chain of Homeobox protein Hox-A13 (Mus musculus) (Q62424 whole entry, looked up): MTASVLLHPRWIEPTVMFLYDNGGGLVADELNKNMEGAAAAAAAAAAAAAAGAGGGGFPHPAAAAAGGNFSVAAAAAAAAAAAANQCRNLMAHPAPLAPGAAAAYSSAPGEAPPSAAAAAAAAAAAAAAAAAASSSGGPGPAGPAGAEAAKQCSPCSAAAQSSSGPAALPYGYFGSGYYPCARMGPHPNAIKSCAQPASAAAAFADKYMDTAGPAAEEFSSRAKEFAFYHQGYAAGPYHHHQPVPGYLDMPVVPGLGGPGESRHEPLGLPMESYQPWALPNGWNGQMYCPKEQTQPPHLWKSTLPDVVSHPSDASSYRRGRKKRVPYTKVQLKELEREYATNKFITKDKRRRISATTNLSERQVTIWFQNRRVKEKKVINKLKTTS
row,Compound,z-score
1,COC(=O)[C@@]1(Cc2ccc(F)cc2)[C@H]2c3cc(C(=O)N(C)C)n(Cc4ccc(C)c(F)c4F)c3C[C@H]2CN1C(=O)c1ccccc1,-4.74 (inactive)
2,COc1ccc(C#Cc2ccc3c(c2)[C@]2(C(=O)N3)[C@H](c3ccc(OCCO)cc3)N3[C@H](c4ccccc4)[C@H](c4ccccc4)OC(=O)[C@H]3[C@@H]2C(=O)N2CCN(c3ncccn3)CC2)cc1,1.1 (inactive)
3,COC(=O)[C@@]1(Cc2ccccc2)[C@H]2c3cc(C(=O)N(C)C)n(Cc4ccccn4)c3C[C@H]2CN1C(=O)c1ccccc1,-4.92 (inactive)
4,C/C=C/[C@@H](CCn1cc([C@H](O)c2ccccc2)nn1)[Si](C)(C)c1ccc(OC)cc1,-6.33 (inactive)
5,N#Cc1ccc(NN2C(C(O)c3ccco3)C=CC3C(=O)N(c4ccccc4)C(=O)C32)cc1 (centres undefined),-1.96 (inactive)
6,C#CCOC(=O)N[C@H](C=CCCCC)c1ccccc1,-3.62 (inactive)
7,[N-]=[N+]=Nc1ccccc1[C@@H]1OC(c2ccc(OCCCO)cc2)=N[C@]1(CCS(=O)(=O)c1ccccc1)C(=O)NCc1ccccc1,-1.05 (inactive)
8,COc1cc(C(O)C2C=CC3C(=O)NC(=O)C3N2Nc2ccc(Cl)cc2Cl)cc(OC)c1OC (centres undefined),-6.07 (inactive)
9,C=CCN1C(=O)[C@@]2(O[C@@H](CCn3cc([C@H](O)c4ccccc4)nn3)[C@H]([Si](C)(C)c3ccc(OC)cc3)[C@H]2C)c2cc(NC(=O)c3ccc(OC)cc3)ccc21,-4.41 (inactive)
